Sfp PPTase inh: Sfp phosphopantetheinyl transferase inhibition; Biochemical Sfp PPTase activity, qHTS; Potency, µM, without a hit: largest response in the series, negative = inhibition, hits mostly inhibitors; 310,000 tested, 3.5% active; AID 1490;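 further: the enzyme is Sfp with the accession as filed and its product quenches rhodamine fluorescence; potency means the concentration at half of the fitted maximal effect; 0% = enzyme reaction without inhibitor and -100% = no enzyme wells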
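Sfp 15 nM + cpd, 15 min RT; start w/ rhodamine-CoA 5 uM, BHQ-2-YbbR 12.5 uM (final); 50 mM Hepes pH 7.6, 10 mM MgCl2, 0.01% NP-40, 0.01% BSA; read 525/598 nm at 0 and 30 min.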
Tau fluor cs: counter-screen for tau fibril formation inhibitors; 280,000 tested, 0.93% active; Potency, µM (doses to about 57.7 µM), for inactives: top-dose activity change, negative = decrease; AID 1463; tau K18 P301L Alexa594 fluorescence, heparin fibrillization; further: potency means the concentration at half of the fitted maximal effect; nearly all actives have a fitted effect of over 55% in size
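Human tau K18 P301L (15 uM unlabeled, 0.24 uM Alexa 594-labeled) in 100 mM sodium acetate pH 7 with 20 uM heparin, 6 hr at 37 C. ThT 30 uM added, 1 hr ambient; Alexa 594 FP and total fluorescence read at 555/632 nm.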
Tau FP inhib: tau fibrillization inhibition (FP); P10636; K18 P301L tau heparin fibrillization, Alexa594 FP, 6 h; Potency, µM (doses to about 57.7 µM), for the others: top-dose activity, negative = inhibition, most hits filed as inhibitors; 280,000 tested, 0.39% active; AID 1468; further: potency means the concentration at half of the fitted maximal effect; nearly all actives have a fitted effect of over 55% in size
Target sequence (P10636 561-689 P618L limits assumed): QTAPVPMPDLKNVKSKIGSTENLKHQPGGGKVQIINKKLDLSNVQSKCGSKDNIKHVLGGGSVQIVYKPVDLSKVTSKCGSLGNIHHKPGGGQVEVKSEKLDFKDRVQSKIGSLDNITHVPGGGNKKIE
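Compound effects on tau fibrillization are measured by Alexa 594 fluorescence polarization (ex 555, em 632 nm). K18 P301L tau is used at 15 uM with 0.24 uM labeled tracer, and 20 uM heparin induces aggregation over 6 hr at 37 C.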
Tau fibril ThT: tau fibrillization inhibition (ThT binding). P10636. recombinant tau K18 P301L, heparin-induced fibrillization, ThT fluorescence. Potency, µM (doses to about 57.4 µM), without a hit: at the highest dose activity, negative = inhibition, actives largely listed as inhibitors. 270,000 tested, 2.1% active; further: potency means the concentration at half of the fitted maximal effect; nearly all actives have a fitted effect of over 55% in size
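Fibril formation assay: tau K18 P301L at 15 uM with trace Alexa 594 label, heparin inducer 20 uM, pH 7 sodium acetate buffer, 37 C for 6 hr; endpoint ThT signal.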
Coupling enz: coupling enzyme interference in Giardia aldolase counter-screen | coupling enzyme system counterscreen, AmpLite Red fluorescence | activity change, negative = inhibition, % at 58.2 µM, hits read low | 290,000 tested, 0.67% active; in the data active means activity change below about -30%
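Final compound at 57.5 uM, incubated 10 min at RT with coupling enzyme reagent (glyceraldehyde-3-phosphate), then 20 min with substrate and AmpLite Red detection. Fluorescence read at 525/598 nm; tests interference with the coupling assay, not aldolase inhibition.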
G9a block: blocks human histone lysine methyltransferase G9a | Q96KQ7 | G9a H3K9 monomethylation, AlphaScreen, 2 h | Potency, µM (highest dose often 102 µM), without a hit: at the top dose activity, negative = inhibition, most hits filed as inhibitors | 350,000 tested, 8.8% active; further: potency means the concentration at half of the fitted maximal effect; nearly all actives have a fitted effect of over 75% in size
Target sequence (Q96KQ7 913-1193 limits assumed): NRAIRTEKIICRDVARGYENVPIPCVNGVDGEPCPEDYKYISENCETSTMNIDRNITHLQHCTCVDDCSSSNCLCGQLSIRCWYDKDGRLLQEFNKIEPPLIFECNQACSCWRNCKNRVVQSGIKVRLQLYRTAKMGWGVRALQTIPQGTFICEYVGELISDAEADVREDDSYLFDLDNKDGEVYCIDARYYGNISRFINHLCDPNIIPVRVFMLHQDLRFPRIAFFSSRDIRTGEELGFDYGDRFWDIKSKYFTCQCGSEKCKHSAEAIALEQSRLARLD
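Enzyme 20 nM + cpd, 15 min RT; add b-H3K9 pep 500 nM / SAM 20 uM; 2 h RT; anti-H3K9me1 Ab 0.5 ug/mL + SA donor / anti-rabbit acceptor beads 20 ug/mL each, 10 min; AlphaScreen read.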
Numbers without * were called inactive; ? = inconclusive; . = no result shown; ! = not confirmed by another sample; [ ] = another dose, or the depositor's remark. The list is not random: actives were taken first. Their share in the collection is about 11%. Unless noted, the call rests on the fitted dose curve; in most records, active means well fitted curve in the direction sought with a large enough effect; inconclusive means small, poorly fitted or top-dose-only effect, or another doubt; inactive means no such curve, though single readings can be large; an effect the other way counts as inactive or inconclusive. Unless noted, on the % scale 0 is the no-effect control and ±100 the full control effect.

SMILES	Sfp PPTase inh	Tau fluor cs	Tau FP inhib	Tau fibril ThT	Coupling enz	G9a block
CC1CCCN(C(=O)C(C)Nc2cc(Cl)ccc2N2CCOCC2)C1 (stereo not drawn)	2%	-16%	7%	?	-4	40µM*
CC(C)C(=O)Nc1ccc2nn(-c3ccc(F)cc3)nc2c1	0%	.	.	.	2	?
O=C(Nc1ccc(O)cc1)/C(=C\C=C\c1ccccc1)NC(=O)c1ccccc1	19%	18µM*[quencher]	-6%	?	-1	?
COc1ccc(NC(=O)CN2C(=O)/C(=C3\SC(=S)N(C4CCS(=O)(=O)C4)C3=O)c3ccccc32)cc1 (stereo not drawn)	14µM*	?	-1%	.	1	.
CCCCNC(=S)N1CCn2cccc2C1c1ccc(F)cc1 (stereo not drawn)	14%	?	-5%	-8%	0	?
COc1cccc(CN(C(=O)c2ccc(C(C)(C)C)cc2)C2CCS(=O)(=O)C2)c1 (stereo not drawn)	.	-16%	-1%	-9%	.	-7%[59 µM]
CC(=O)N(Cc1cc(=O)[nH]c2ccccc12)c1ccccc1C	-16%	.	.	.	1	25µM*
Cc1cc(NC(=O)c2ccoc2C)no1	-27%	-9%	-9%	-12%	1	5µM*
CCOC(=O)c1c(NC(=O)CSc2nnnn2-c2ccc(OC)cc2)sc(C)c1C	5µM*	-27%	?	32µM*	-8	?
CCOc1ccc(CN2C(=O)c3ccccc3Sc3ccc(C(=O)N4CCN(C)CC4)cc32)cc1	.	-8%	0%	-5%	.	-7%[59 µM]
CCc1cc2c(NCC(=O)O)ncnc2s1	8%	-5%	1%	-10%	2	?
COc1ccc(/C=C/C(=O)c2cc3c(cc2N)OCO3)cc1	?	16µM*[quencher]	-2%	2.8µM*	-1	18µM*
COc1ccc(NC(=O)c2oc3ccc(S(=O)(=O)N(C)C4CCCCC4)cc3c2C)cc1Cl	.	?	?	-6%	.	5%[59 µM]
CCCCn1c(SCC(=O)N2CCCC2)nnc1-c1ccccc1	12%	-1%	4%	3%	0	3%
C=CCN(c1ccccc1)S(=O)(=O)c1cccc(C(=O)NC2CCN(Cc3ccccc3)CC2)c1	.	.	.	.	.	50µM*
O=C1c2ccccc2C(=O)C2OC12 (stereo not drawn)	?	.	.	.	-17	8.9µM*
Cc1ccc(Cn2ccc(NC(=O)c3noc4c3CCc3ccccc3-4)n2)cc1	16µM*	-17%	-6%	-11%	0	30%[59 µM]
NC(=S)N=Nc1c(O)[nH]c2c(Br)cc(Br)cc12	-1%	-18%	16%	7.9µM*	-8	2%
CSc1ccc(CCNC(=O)CCn2c(=O)c3cccn3c3cccnc32)cc1	.	9%	0%	6%	.	-1%[59 µM]
N#Cc1nc(NCC2CC2)nc(Nc2ccccc2)n1	.	.	.	.	-1	.
COc1ccc(/C=N/NC(=O)C(=O)/C=C2\NC3(CCCC3)Cc3ccccc32)cc1	9%	-20%	11%	?	0	11%[59 µM]
CC1CCC(NS(=O)(=O)c2ccc(Cl)nc2)CC1 (stereo not drawn)	.	.	.	.	.	50µM*
O=C(CSc1ncc2c(n1)-c1ccccc1N(Cc1ccccc1)S2(=O)=O)Nc1ccccc1	.	9%	?	9%	.	11%[59 µM]
CCOC(=O)N1CCN(S(=O)(=O)c2ccc(C(=O)N(CCN(C)C)c3nc4ccc(Cl)cc4s3)cc2)CC1	-7%	.	.	.	.	?
CN(C)c1ccc(S(=O)(=O)NCC(=O)NCCOc2ccccc2F)cc1[N+](=O)[O-]	.	.	.	.	.	50µM*
SMILES	Sfp PPTase inh	Tau fluor cs	Tau FP inhib	Tau fibril ThT	Coupling enz	G9a block
CCN(CC)C(=O)C1CCN(Cc2cccc(OCc3ccccc3)c2)CC1	-5%	0%	-1%	-2%	0	2.8µM*
Cc1oc(-c2ccc(C(=O)NCc3cccc(F)c3)cc2)nc1COc1ccccc1	.	-6%	-11%	7%	.	-1%[59 µM]
O=C(O)c1cc(-c2ccc(/C=N/N3C(=O)C4C5C=CC(C6CC56)C4C3=O)o2)ccc1Cl (stereo not drawn)	3%	7%	16%	-4%	5	45µM*
Cc1cc(NC(=O)/C=C/c2ccco2)ccc1NC(=O)c1ccccc1	13µM*	-1%	4%	1%	2	?
CCOC(=O)c1cc2c(=O)n3ccccc3nc2n(C(C)C)c1=NC(=O)C(C)(C)Oc1ccc(Cl)cc1	.	-11%	3%	-12%	.	2%[59 µM]
COc1cc(NC(=S)NCCCN2CCOCC2)c(OC)cc1Cl	13%	-2%	0%	3%	3	?
O=C(O)/C=C\C(=O)Nc1ccccc1F	-1%	-9%	0%	-9%	3	?
CC(C(=O)Nc1cc(C(F)(F)F)ccc1Cl)n1nnc2sc3c(c2c1=O)CCCC3 (stereo not drawn)	.	-21%	-10%	-2%	.	-32%[59 µM]
Cn1nnnc1SCc1csc(Nc2ccccc2)n1	50µM*	-14%	5%	-17%	0	?
CC#CCOC(=O)C1=CCCN(C)C1	4%	0%	1%	-4%	1	15%[59 µM]
CC1CCCC(NC(=O)C2c3ccccc3C(=O)N2Cc2cccs2)C1C (stereo not drawn)	18%	-1%	-2%	-3%	1	5%[59 µM]
CCc1ccc(C(=O)C(C)OC(=O)c2cccc(S(=O)(=O)N3CCOCC3)c2)cc1 (stereo not drawn)	.	.	.	.	.	-2%
CCCOc1ccc(/C=C2/C(=O)ON=C2C)cc1Cl	50µM*	.	.	.	-2	28µM*
CCOC1=C/C(=C/c2c(N)n3nc(CC(=O)N4CCCCC4)sc3nc2=O)C=CC1=O	14%	.	.	.	8	50µM*
Cc1ccccc1-n1sc2cc(F)ccc2c1=O	0.56µM*	-14%	25µM*	10µM*	4	-113%
CCN1C(C(=O)c2ccccc2)=C(NC(=O)c2ccc(Cl)cc2)c2ccccc2S1(=O)=O	.	-16%	5%	2%	.	-26%[59 µM]
O=C(CN1C(=O)NC2(CCCCC2)C1=O)Nc1nc2c(F)cc(F)cc2s1	.	.	.	.	.	50µM*
COc1ccc(NC(=O)c2oc3ccccc3c2NC(=O)Cc2cccs2)cc1	.	?	?	6%	.	6%[59 µM]
CC(=O)c1ccc(N2CCN(CC3CCCCC3)CC2)cc1	-26%	.	.	.	2	50µM*
Cc1oc2ccc(O)c(CN3CCOCC3)c2c1C(=O)Nc1ccccc1	.	-9%	5%	-2%	.	-2%[59 µM]
CSc1nc(N(C)C)c2ccccc2n1	17%	0%	-2%	16%	0	19%

Source: PubChem (National Center for Advancing Translational Sciences (NCATS))
